Data reported in the supplement of paper PMC10849652.
The full data set covers some 8,800 targets. This sample favours those with a hit. About 0.5% of all pairs of compound and target were hits. Unmarked numbers belong to inactive results.

How the values were obtained:
Experiment in all cases: log2 fold change, soluble protein after heating vs DMSO (PISA); higher = thermal stabilisation; K562 lysate, 10 uM; active = over 0.2 and 3.5 SD of the protein, either way, in both replicates (recomputed)
lapatinib = compound: CS(=O)(=O)CCNCc1ccc(-c2ccc3ncnc(Nc4ccc(OCc5cccc(F)c5)c(Cl)c4)c3c2)o1 [lapatinib]
In short: (§1)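 Quantification was by TMTpro 16plex LC-MS/MS with equalised channel sums, applied to the supernatant after 21,000xg for 90 min. Samples were crude K562 extract at 1 mg/mL protein in PBS pH 7.4 with 1 mM MgCl2, treated with 10 μM compound for 30 min, heated for 3 min across 48°C-58°C, pooled and brought to 0.5% NP-40 at 4°C. Values are log-two fold changes in thermal stability relative to solvent controls, from duplicates.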

pictilisib = compound: CS(=O)(=O)N1CCN(Cc2cc3nc(-c4cccc5[nH]ncc45)nc(N4CCOCC4)c3s2)CC1 [pictilisib]
In short: as §1

crizotinib = compound: C[C@@H](Oc1cc(-c2cnn(C3CCNCC3)c2)cnc1N)c1c(Cl)ccc(F)c1Cl [crizotinib]
In short: as §1

[1] = compound: C[C@H](C1=CC=C(C=C1)C(=O)NC2=C3C=CNC3=NC=C2)N
In short: as §1

duvelisib = compound: C[C@H](Nc1ncnc2nc[nH]c12)c1cc2cccc(Cl)c2c(=O)n1-c1ccccc1 [duvelisib]
In short: as §1

gandotinib = compound: Cc1cc(Nc2cc(CN3CCOCC3)c3nc(C)c(Cc4ccc(Cl)cc4F)n3n2)n[nH]1 [gandotinib]
In short: as §1

tozasertib = compound: Cc1cc(Nc2cc(N3CCN(C)CC3)nc(Sc3ccc(NC(=O)C4CC4)cc3)n2)n[nH]1 [tozasertib]
In short: as §1

doramapimod = compound: Cc1ccc(-n2nc(C(C)(C)C)cc2NC(=O)Nc2ccc(OCCN3CCOCC3)c3ccccc23)cc1 [doramapimod]
In short: as §1

bafetinib = compound: Cc1ccc(NC(=O)c2ccc(CN3CC[C@H](N(C)C)C3)c(C(F)(F)F)c2)cc1Nc1nccc(-c2cncnc2)n1 [bafetinib]
In short: as §1

[2] = compound: Cc1cccc(CC(=O)N2CCc3c2ccc(-c2cn(C)c4ncnc(N)c24)c3F)n1
In short: as §1

nilotinib = compound: Cc1cn(-c2cc(NC(=O)c3ccc(C)c(Nc4nccc(-c5cccnc5)n4)c3)cc(C(F)(F)F)c2)cn1 [nilotinib]
In short: as §1

[3] = compound: Cc1nc(Nc2n[nH]c3c2CN(C(=O)N[C@H](CN(C)C)c2ccccc2)C3(C)C)c2sccc2n1
In short: as §1

dasatinib = compound: Cc1nc(Nc2ncc(C(=O)Nc3c(C)cccc3Cl)s2)cc(N2CCN(CCO)CC2)n1 [dasatinib]
In short: as §1

[4] = compound: Cc1ncc(-c2ccnc(Nc3ccc(S(C)(=O)=O)cc3)n2)n1C(C)C
In short: as §1

[5] = compound: Cn1cc(-c2ccc3c(c2)CCN3C(=O)Cc2cccc(C(F)(F)F)c2)c2c(N)ncnc21
In short: as §1

quisinostat = compound: Cn1cc(CNCC2CCN(c3ncc(C(=O)NO)cn3)CC2)c2ccccc21 [quisinostat]
In short: as §1

tipifarnib = compound: Cn1cncc1[C@@](N)(c1ccc(Cl)cc1)c1ccc2c(c1)c(-c1cccc(Cl)c1)cc(=O)n2C [tipifarnib]
In short: as §1

[6] = compound: NC(=O)Nc1cc(-c2cccc(F)c2)sc1C(=O)N[C@H]1CCCNC1
In short: as §1

[7] = compound: NC(=O)c1cnc(N[C@@H]2CCCC[C@@H]2N)nc1Nc1cccc(-n2nccn2)c1
In short: as §1

[8] = compound: NC1(c2ccc(-c3nc4ccn5c(=O)[nH]nc5c4cc3-c3ccccc3)cc2)CCC1
In short: as §1

UniProt Q9BVS4, sequence (Q9BVS4 whole entry, looked up): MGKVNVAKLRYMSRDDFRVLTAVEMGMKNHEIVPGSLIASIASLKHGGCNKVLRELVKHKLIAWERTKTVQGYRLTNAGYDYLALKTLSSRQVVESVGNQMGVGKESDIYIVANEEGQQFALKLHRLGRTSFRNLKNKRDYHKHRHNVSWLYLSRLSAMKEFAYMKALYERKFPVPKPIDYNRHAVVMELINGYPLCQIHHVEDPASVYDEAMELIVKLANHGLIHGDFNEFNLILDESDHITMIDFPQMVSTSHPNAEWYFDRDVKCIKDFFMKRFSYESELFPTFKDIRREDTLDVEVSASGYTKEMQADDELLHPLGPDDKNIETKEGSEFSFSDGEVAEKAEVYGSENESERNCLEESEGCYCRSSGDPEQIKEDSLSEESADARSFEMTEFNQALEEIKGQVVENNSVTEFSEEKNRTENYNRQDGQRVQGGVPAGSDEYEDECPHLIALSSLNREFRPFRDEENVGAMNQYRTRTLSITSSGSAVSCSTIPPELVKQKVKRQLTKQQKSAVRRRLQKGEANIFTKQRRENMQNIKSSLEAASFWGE
UniProt P11233, sequence (P11233 whole entry, looked up): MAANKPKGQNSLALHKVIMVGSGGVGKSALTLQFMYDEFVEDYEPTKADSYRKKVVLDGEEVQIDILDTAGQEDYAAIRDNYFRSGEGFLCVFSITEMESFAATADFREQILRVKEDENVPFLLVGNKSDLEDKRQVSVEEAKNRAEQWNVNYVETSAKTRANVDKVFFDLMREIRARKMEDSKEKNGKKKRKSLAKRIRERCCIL
UniProt P54136, sequence (P54136 whole entry, looked up): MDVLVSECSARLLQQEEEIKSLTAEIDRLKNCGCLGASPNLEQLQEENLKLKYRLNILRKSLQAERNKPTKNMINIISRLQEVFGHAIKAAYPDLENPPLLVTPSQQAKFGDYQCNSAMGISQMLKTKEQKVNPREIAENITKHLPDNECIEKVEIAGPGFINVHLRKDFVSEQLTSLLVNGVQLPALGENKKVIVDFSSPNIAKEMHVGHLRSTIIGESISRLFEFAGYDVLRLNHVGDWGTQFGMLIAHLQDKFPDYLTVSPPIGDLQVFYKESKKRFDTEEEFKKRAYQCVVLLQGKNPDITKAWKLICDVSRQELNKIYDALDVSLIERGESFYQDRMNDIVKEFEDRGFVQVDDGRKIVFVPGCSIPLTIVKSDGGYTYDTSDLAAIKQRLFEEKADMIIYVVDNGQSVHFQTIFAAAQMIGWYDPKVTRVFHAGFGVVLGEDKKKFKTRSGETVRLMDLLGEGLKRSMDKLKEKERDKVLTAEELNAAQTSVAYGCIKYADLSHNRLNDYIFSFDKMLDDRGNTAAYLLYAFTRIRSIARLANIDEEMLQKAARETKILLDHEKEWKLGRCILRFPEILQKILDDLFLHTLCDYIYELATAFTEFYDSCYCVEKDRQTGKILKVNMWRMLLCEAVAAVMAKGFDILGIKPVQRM
UniProt P61224, sequence (P61224 whole entry, looked up): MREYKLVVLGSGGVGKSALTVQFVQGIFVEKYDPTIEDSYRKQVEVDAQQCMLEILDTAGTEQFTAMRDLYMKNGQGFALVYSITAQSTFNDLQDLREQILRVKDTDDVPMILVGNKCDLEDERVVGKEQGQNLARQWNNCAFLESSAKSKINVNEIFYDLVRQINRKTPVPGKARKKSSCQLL
UniProt O75446, sequence (O75446 whole entry, looked up): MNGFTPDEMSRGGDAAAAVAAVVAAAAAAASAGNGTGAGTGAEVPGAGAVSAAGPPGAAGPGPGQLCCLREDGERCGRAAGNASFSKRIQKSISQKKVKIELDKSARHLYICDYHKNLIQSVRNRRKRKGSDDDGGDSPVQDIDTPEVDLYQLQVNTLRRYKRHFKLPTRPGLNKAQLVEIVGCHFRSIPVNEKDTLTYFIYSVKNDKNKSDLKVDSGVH
UniProt P28702, sequence (P28702 whole entry, looked up): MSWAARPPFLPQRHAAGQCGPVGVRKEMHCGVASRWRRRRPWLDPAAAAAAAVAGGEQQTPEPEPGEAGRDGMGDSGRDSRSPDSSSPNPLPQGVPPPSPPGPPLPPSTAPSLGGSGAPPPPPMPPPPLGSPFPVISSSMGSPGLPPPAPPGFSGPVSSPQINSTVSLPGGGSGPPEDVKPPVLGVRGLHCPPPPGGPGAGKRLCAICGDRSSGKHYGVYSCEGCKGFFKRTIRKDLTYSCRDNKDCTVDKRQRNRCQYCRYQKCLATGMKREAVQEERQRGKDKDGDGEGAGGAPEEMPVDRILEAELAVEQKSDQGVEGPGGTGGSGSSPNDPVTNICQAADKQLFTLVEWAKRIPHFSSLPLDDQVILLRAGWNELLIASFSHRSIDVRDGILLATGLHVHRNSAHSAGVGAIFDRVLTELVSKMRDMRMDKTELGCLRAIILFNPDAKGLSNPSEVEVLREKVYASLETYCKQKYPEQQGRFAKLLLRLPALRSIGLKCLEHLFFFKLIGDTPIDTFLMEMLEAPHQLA
UniProt Q86X10, sequence (Q86X10 whole entry, looked up): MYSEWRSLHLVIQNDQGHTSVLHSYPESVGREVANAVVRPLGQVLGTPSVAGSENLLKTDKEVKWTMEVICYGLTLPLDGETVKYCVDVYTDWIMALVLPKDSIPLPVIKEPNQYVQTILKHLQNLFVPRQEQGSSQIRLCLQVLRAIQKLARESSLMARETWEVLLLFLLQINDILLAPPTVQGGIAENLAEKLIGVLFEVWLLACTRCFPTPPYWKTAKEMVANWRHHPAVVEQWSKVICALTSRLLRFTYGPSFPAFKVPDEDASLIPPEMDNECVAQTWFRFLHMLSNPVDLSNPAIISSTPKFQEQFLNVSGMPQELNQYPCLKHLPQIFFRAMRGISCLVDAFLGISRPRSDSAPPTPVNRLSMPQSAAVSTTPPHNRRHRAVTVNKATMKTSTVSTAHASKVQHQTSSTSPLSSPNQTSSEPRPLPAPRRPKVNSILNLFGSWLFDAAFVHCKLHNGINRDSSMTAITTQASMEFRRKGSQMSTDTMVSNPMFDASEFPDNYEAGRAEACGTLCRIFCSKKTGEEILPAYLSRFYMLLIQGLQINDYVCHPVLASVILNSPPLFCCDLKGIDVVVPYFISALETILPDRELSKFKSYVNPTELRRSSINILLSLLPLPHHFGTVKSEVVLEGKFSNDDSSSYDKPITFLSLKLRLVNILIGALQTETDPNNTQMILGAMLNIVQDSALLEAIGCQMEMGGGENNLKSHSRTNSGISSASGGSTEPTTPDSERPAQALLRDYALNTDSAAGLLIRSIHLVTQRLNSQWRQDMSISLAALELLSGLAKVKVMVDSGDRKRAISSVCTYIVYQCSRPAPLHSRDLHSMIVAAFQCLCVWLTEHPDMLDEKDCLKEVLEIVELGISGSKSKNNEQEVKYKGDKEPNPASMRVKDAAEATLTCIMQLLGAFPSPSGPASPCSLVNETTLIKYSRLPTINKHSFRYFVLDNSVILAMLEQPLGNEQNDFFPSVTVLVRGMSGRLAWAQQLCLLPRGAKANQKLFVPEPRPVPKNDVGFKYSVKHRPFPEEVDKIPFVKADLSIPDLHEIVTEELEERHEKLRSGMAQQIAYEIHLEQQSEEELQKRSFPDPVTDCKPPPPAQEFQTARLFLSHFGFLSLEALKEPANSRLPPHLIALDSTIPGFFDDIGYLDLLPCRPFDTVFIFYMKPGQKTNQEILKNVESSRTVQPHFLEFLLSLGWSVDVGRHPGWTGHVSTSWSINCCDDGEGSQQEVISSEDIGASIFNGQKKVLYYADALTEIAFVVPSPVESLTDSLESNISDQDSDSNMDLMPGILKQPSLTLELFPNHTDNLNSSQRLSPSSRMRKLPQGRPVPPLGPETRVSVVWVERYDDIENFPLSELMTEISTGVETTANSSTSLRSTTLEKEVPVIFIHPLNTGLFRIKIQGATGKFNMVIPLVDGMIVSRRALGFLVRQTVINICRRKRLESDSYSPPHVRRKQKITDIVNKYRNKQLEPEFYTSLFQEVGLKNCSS
UniProt Q13530, sequence (Q13530 whole entry, looked up): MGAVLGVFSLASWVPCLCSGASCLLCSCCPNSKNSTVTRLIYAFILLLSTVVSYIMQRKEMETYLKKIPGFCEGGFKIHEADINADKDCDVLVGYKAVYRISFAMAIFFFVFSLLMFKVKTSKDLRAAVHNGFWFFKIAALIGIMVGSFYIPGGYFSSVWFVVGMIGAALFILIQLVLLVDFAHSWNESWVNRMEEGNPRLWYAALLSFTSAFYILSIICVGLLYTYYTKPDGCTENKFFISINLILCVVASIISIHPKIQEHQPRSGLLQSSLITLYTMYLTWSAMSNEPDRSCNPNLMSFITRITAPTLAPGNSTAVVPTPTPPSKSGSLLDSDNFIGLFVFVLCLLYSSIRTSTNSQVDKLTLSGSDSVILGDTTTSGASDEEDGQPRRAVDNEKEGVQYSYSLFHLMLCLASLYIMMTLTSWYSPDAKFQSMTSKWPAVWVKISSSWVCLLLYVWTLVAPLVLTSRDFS
UniProt Q9BTD8, sequence (Q9BTD8 whole entry, looked up): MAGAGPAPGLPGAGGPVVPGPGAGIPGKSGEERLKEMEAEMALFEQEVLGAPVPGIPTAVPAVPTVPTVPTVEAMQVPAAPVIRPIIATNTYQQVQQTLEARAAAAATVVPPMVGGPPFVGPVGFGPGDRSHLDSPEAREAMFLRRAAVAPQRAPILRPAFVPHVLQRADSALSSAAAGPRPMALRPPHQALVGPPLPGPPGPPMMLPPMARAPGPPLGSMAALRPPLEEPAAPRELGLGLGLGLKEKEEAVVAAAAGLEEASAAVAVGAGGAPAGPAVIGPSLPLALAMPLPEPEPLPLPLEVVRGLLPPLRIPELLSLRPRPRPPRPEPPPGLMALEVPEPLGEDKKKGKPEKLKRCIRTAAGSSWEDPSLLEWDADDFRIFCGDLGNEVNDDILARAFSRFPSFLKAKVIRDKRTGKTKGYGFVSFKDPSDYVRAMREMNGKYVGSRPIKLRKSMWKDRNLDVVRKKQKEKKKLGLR

Target	log2 fold change (lapatinib)	log2 fold change (pictilisib)	log2 fold change (crizotinib)	log2 fold change [1]	log2 fold change (duvelisib)	log2 fold change (gandotinib)	log2 fold change (tozasertib)	log2 fold change (doramapimod)	log2 fold change (bafetinib)	log2 fold change [2]	log2 fold change (nilotinib)	log2 fold change [3]	log2 fold change (dasatinib)	log2 fold change [4]	log2 fold change [5]	log2 fold change (quisinostat)	log2 fold change (tipifarnib)	log2 fold change [6]	log2 fold change [7]	log2 fold change [8]
RALA (UniProt P11233)	-0.017	-0.022	0.012	-0.3 (active)	0	0.158	-0.009	0.014	0.029	0.217 (active)	-0.04	-0.001	0.017	-0.04	-0.018	0.004	-0.041	0.033	0.038	-0.003
RALGAPB (UniProt Q86X10)	0.021	-0.062	-0.088	-0.09	0.103	-0.06	0.062	0.046	-0.043	0.103	-0.022	0.029	-0.026	0.026	0.015	-0.048	-0.021	0.053	-0.019	-0.044
RBM8A (UniProt Q9Y5S9)	0.01	0.017	0.135	0.277 (active)	-0.014	-0.209	0.06	-0.038	-0.017	-0.2	-0.005	0.025	0.023	0.004	0.067	0.187	0.051	-0.016	0	0.108
SAP30 (UniProt O75446)	-0.064	-0.036	0.044	0.042	0.004	-0.036	-0.056	0.013	-0.073	0.012	0.104	-0.464 (active)	-0.063	-0.124	0.012	-0.111	-0.026	0.037	-0.035	–
RARS (UniProt P54136)	0.003	0.019	-0.047	0.039	-0.018	-0.078	0.019	0.042	-0.029	0.041	0.004	0	-0.074	-0.017	0.038	-0.017	0.006	0.049	0.015	-0.023
RAB21 (UniProt Q9UL25)	-0.028	-0.053	-0.001	0.208	-0.087	-0.112	-0.013	-0.055	-0.059	-0.09	0.069	-0.036	0.043	-0.017	-0.022	-0.023	-0.051	0.019	-0.017	-0.007
RIOK2 (UniProt Q9BVS4)	-0.032	0.269	0.047	-0.028	0.016	0.829 (active)	-0.011	-0.028	0.093	-0.012	0.002	0.034	0.01	0.537 (active)	-0.023	-0.054	-0.013	0.05	0.198	-0.03
RASA2 (UniProt Q15283)	0.026	-0.089	-0.014	-0.007	-0.045	-0.087	0.013	0.072	-0.078	0.096	-0.049	-0.037	-0.015	0.063	0	-0.071	0.018	-0.011	0.042	-0.031
RAP1B (UniProt P61224)	0.009	-0.006	0.008	0.215 (active)	-0.045	-0.036	0	0.017	0.17	-0.021	0.032	0	0.045	0.027	-0.002	-0.007	-0.034	-0.007	-0.029	-0.025
RABEPK (UniProt Q7Z6M1)	0.003	-0.016	-0.008	-0.069	0.018	0.007	-0.033	0.005	0.024	0.04	-0.003	0.005	0.005	-0.01	0.012	0.004	0.007	-0.018	0.013	0.002
SERINC3 (UniProt Q13530)	-0.052	-0.028	-0.07	-0.38 (active)	-0.001	0.16	-0.012	0.03	-0.014	0.075	0.022	0.023	0.026	-0.006	0.009	-0.131	-0.036	0.04	0.008	-0.083
RPTOR (UniProt Q8N122)	-0.001	-0.024	-0.056	-0.044	-0.024	-0.097	0.019	0.025	-0.057	0.009	-0.005	-0.035	-0.041	-0.016	0.011	-0.057	0.014	0.047	0.006	-0.041
RPS6KA1 (UniProt Q15418)	-0.067	0.08	-0.043	0.007	0.008	0.05	0.165	-0.039	-0.135	-0.172	-0.037	0.204	-0.113	0.078	0.031	-0.045	0.002	0.256	0.093	-0.028
RBM42 (UniProt Q9BTD8)	0.05	0.049	0.01	0.026	-0.032	0.04	-0.001	0.216 (active)	0.083	-0.01	0.102	-0.039	-0.021	0.009	-0.039	-0.033	0.073	-0.022	-0.049	0.004
RXRB isoform 3 (UniProt P28702)	0.085	-0.096	-0.011	0.046	-0.051	-0.074	0.006	-0.091	-0.11	0.023	0.01	-0.038	-0.018	0.001	0.095	-0.038	-0.052	0.032	-0.031	-0.199
SCO1 (UniProt O75880)	0.021	-0.046	-0.046	-0.022	-0.014	0.047	0.01	0.026	0.048	0.073	0.046	0.029	0.001	-0.095	0	-0.13	-0.108	-0.033	0.029	0.001
